Reference: PubChem BioAssay (Tox21)
Where “and” joins values, the source holds several entries; their conditions need not be identical. Equal values may be shown once. Inconclusive results are not listed. Where a call stands in place of a potency, no number is given. Where a structure was tested more than once in an assay, its records may differ in their call. Calls of active or inactive are those of the source. Unless noted, the call rests on the fitted dose curve; in most records, active means well fitted curve in the direction sought with a large enough effect in the repeat runs; inconclusive means weak or mixed curves; inactive means no such curve, though single readings can be large; an effect the other way counts as inactive or inconclusive.

Columns and labels:
[1] = qHTS assay for small molecule agonists of the p53 signaling pathway (AID 651631; calls by dose curve; further: nearly all actives have a fitted effect of over 15% in size; further: potency means the concentration at half of the fitted maximal effect)
Procedure, shortened: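 HCT-116 p53RE-bla reporter line, 16 h compound treatment at 37 °C, then fluorescence after 2 h with B/G FRET substrate.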

[2] = qHTS assay for small molecule agonists of the p53 signaling pathway - cell viability (AID 651633; calls by dose curve; further: nearly all actives have a fitted effect of over 30% in size; further: potency means the concentration at half of the fitted maximal effect)
Procedure, shortened: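 Viability counter-read: CellTiter-Glo luminescence (30 min, room temperature) in the same p53RE-bla plates. These plates had been exposed to compounds for 16 h at 37 C.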

[3] = qHTS assay for small molecules that induce genotoxicity in human embryonic kidney cells expressing luciferase-tagged ATAD5 - cell viability (AID 651634; calls by dose curve; further: nearly all actives have a fitted effect of over 25% in size; further: potency means the concentration at half of the fitted maximal effect)
Procedure, shortened: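 HEK293T cells carrying luciferase-tagged ATAD5, 2,000 cells/well, exposed to compound for 15.5 hr at 37C. Viability read as live-cell protease activity by CellTiter-Fluor fluorescence after 30 min at 37C.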

[4] = qHTS assay for small molecule disruptors of the mitochondrial membrane potential - cell viability (AID 720634; calls by dose curve; further: nearly all actives have a fitted effect of over 20% in size; further: potency means the concentration at half of the fitted maximal effect)
Procedure, shortened: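 HepG2 cells, 2,000 per well, attached overnight, then treated 1 hr at 37 C, 5% CO2. Viability read as ATP by CellTiter-Glo luminescence after 30 min at room temperature. Read in the same wells as the m-MPI membrane-potential dye assay.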

[5] = qHTS assay for small molecule disruptors of the mitochondrial membrane potential (AID 720635); further: potency means the concentration at half of the fitted maximal effect
Procedure, shortened: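 Mitochondrial membrane potential tracked with Mito-MPS dye, red aggregates (ex 540/em 590 nm) against green monomers (ex 490/em 535 nm). Compound treatment 1 hr at 37C, dye 30 min in HepG2.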

[6] = qHTS assay to test for compound auto fluorescence at 590 nm (red) in HepG2 cells (AID 720674)
Procedure, shortened: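 1 hr compound incubation on HepG2 cells, 37 C, 5% CO2; plate read ex 540 nm / em 590 nm; intensities reported as Rose Bengal sodium equivalents.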

[7] = qHTS assay to test for compound auto fluorescence at 460 nm (blue) in HEK293 cells (AID 720678)
Procedure, shortened: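 Measured: blue fluorescence (Ex 405/Em 460 nm) of compound-treated HEK293 cells, incubated overnight at 37C with 5% CO2 and scaled to triamterene equivalents.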

[8] = qHTS assay to test for compound auto fluorescence at 590 nm (red) in HEK293 cells (AID 720679)
Procedure, shortened: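 Using HEK293 cells at 2,000 per well, the screen added 23 nL of each compound after cell attachment and incubated overnight (37C, 5% CO2). The plate reader then captured red-label fluorescence, Ex/Em 540/590nm.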

[9] = qHTS assay for small molecules that induce genotoxicity in human embryonic kidney cells expressing luciferase-tagged ATAD5 (AID 651632); further: nearly all actives have a fitted effect of over 15% in size; further: potency means the concentration at half of the fitted maximal effect
Procedure, shortened: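 HEK293T cells carrying luciferase-tagged ATAD5 were given compound or DMSO vehicle and incubated 16 hr at 37C, 5% CO2. Luciferase activity was read after 30 min at room temperature with Amplite; a rise signals genotoxic stress.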

[10] = qHTS assay to test for compound auto fluorescence at 535 nm (green) in HepG2 cells (AID 720675)

Row | SMILES | Potency [1] | Potency [2] | Potency [3] | Potency [4] | Potency [5] | outcome [6] | outcome [7] | outcome [8] | Potency [9] | outcome [10]
1 | CCOC(=S)S | inactive | inactive | inactive | inactive | inactive | inactive | inactive | inactive |  | 
2 | CCC(=O)O[C@H]1CC[C@H]2[C@@H]3CCC4=CC(=O)CC[C@]4(C)[C@H]3CC[C@]12C | inactive | inactive and 61.1 µM (active) |  | inactive |  | inactive | inactive | inactive | inactive | inactive
3 | CN(C)c1ccc(C(=O)c2ccc(N(C)C)cc2)cc1 | 605 nM (active) and 273 nM (active) | inactive | inactive |  | 53.9 µM (active) | inactive | inactive | inactive | 27 µM (active) | 
4 | CCN(N=O)C(N)=O | inactive | inactive |  | inactive | inactive | inactive | inactive | inactive | inactive | inactive
5 | CCC(C)c1cc([N+](=O)[O-])cc([N+](=O)[O-])c1O (stereo unspecified) | inactive and 864 nM (active) | inactive |  | inactive and 1.22 µM (active) | inactive and 344 nM (active) | inactive | inactive | inactive | inactive | 
6 | CC1(C)C(C=C(Cl)Cl)C1C(=O)OC(C#N)c1cccc(Oc2ccccc2)c1 (stereo unspecified) | inactive | inactive |  |  |  | inactive | inactive | inactive | inactive | inactive
7 | Nc1ccncc1 | inactive | inactive |  | inactive | inactive | inactive | inactive | inactive | inactive | inactive
8 | c1ccc(P(c2ccccc2)c2ccccc2)cc1 | inactive | inactive |  | inactive |  | inactive | inactive | inactive | inactive | inactive
9 | Oc1cc(Cl)ccc1Cl | inactive | inactive |  | inactive | 28.1 µM (active) and 27.3 µM (active) | inactive | inactive | inactive | inactive | inactive
10 | C=CCc1ccc2c(c1)OCO2 | inactive | inactive | inactive | inactive |  | inactive | inactive | inactive |  | 
11 | Nc1ccc(-c2ccccc2)cc1 | inactive | inactive |  |  |  | inactive | inactive | inactive | inactive | inactive
12 | CCCCC(CC)COC(=O)c1ccc(C(=O)OCC(CC)CCCC)c(C(=O)OCC(CC)CCCC)c1 (stereo unspecified) | inactive | inactive | inactive |  |  | inactive | inactive | inactive | inactive | 
13 | Nn1cnnc1 | inactive | inactive |  | inactive | inactive | inactive | inactive | inactive | inactive | 
14 | CNC(=O)Oc1cccc2c1OC(C)(C)O2 | inactive | inactive |  | inactive | inactive | inactive | inactive | inactive | inactive | inactive
15 | CCOC(=O)C(C)OC(=O)c1cc(Oc2ccc(C(F)(F)F)cc2Cl)ccc1[N+](=O)[O-] (stereo unspecified) | inactive | inactive |  |  | 21.6 µM (active) and 61.1 µM (active) | inactive | inactive | inactive | inactive | 
16 | CCN(CC)C(=O)/C(Cl)=C(\C)OP(=O)(OC)OC | inactive | inactive |  | inactive | inactive | inactive | inactive | inactive | inactive | 
17 | Cc1ccc(OP(=O)(Oc2ccc(C)cc2)Oc2ccc(C)cc2)cc1 | inactive | inactive |  |  | 24.3 µM (active) | inactive | inactive | inactive | inactive | inactive
18 | CNC(=O)N(C)c1nnc(C(C)(C)C)s1 | inactive | inactive |  | inactive |  | inactive | inactive | inactive | inactive | inactive
19 | O=P(Oc1ccccc1)(Oc1ccccc1)Oc1ccccc1 | inactive | inactive |  | 13.6 µM (active) | 242 nM (active) and 1.22 µM (active) | inactive | inactive | inactive | inactive | inactive
20 | c1ccc(N=Nc2ccccc2)cc1 | inactive | inactive |  | inactive | inactive | inactive | inactive | inactive | inactive | inactive
21 | Cc1cc(Cl)ccc1OCCCC(=O)O | inactive | inactive |  |  |  | inactive | inactive | inactive | inactive | inactive
22 | COP(=S)(OC)Oc1cc(Cl)c(Cl)cc1Cl | inactive | inactive |  | inactive | 11.9 µM (active) and 29.8 µM (active) and 7.64 µM (active) | inactive | inactive | inactive | inactive | 
23 | O=c1oc2ccccc2c(O)c1C(CC(O)c1ccc(-c2ccc(Br)cc2)cc1)c1ccccc1 (stereo unspecified) | 21.1 µM (active) and 46 µM (active) | 9.44 µM (active) and 51.6 µM (active) |  | 6.68 µM (active) | 6.68 µM (active) and 23 µM (active) | inactive | inactive | inactive | inactive | inactive
24 | O=C(O)CC[N+](=O)[O-] | inactive | inactive | inactive | inactive | inactive | inactive | inactive | inactive |  | 
25 | Oc1cc(Cl)ccc1Oc1ccc(Cl)cc1Cl | inactive | 3.95 µM (active) |  | 11.1 µM (active) | 4.22 µM (active) and 352 nM (active) | inactive | inactive | inactive | inactive | 
26 | NNC(=S)NN | inactive | inactive |  | inactive | inactive | inactive | inactive | inactive | inactive | 
27 | Nc1ccc(Cl)c(Cl)c1 | inactive | inactive |  | inactive | inactive | inactive | inactive | inactive | inactive | 

Row | SMILES | Potency [1] | Potency [2] | Potency [3] | Potency [4] | Potency [5] | outcome [6] | outcome [7] | outcome [8] | Potency [9] | outcome [10]
28 | CC(O)CCO (stereo unspecified) | inactive | inactive | inactive |  |  | inactive | inactive | inactive | inactive | inactive
29 | Oc1c(Cl)c(Cl)c(Cl)c(Cl)c1Cl | 3.37 µM (active) and 3.43 µM (active) | inactive |  | inactive | 3.78 µM (active) and 1.53 µM (active) | inactive | inactive | inactive | inactive | inactive
30 | COP(=O)(OC)OC | inactive | inactive |  | inactive | inactive | inactive | inactive | inactive | inactive | 
31 | CCCCOCCOP(=O)(OCCOCCCC)OCCOCCCC | inactive | 54.5 µM (active) and inactive |  | 54.5 µM (active) and inactive | 27.3 µM (active) and inactive | inactive | inactive | inactive | inactive | inactive
32 | CC(C)(c1cc(Cl)c(O)c(Cl)c1)c1cc(Cl)c(O)c(Cl)c1 |  | 61.1 µM (active) |  | inactive | 2.43 µM (active) and 2.73 µM (active) | inactive | inactive | inactive | inactive | 
33 | c1cc(OCC2CO2)ccc1Cc1ccc(OCC2CO2)cc1 (stereo unspecified) |  | 54.7 µM (active) |  | inactive |  | inactive | inactive | inactive | inactive | 
34 | C1=Cc2cccc3cccc1c23 |  | inactive |  | inactive |  | inactive | inactive | inactive | inactive | inactive
35 | Cc1ccc2c(c1N)C(=O)c1ccccc1C2=O |  | inactive |  |  | 480 nM (active) and 386 nM (active) | inactive | inactive | inactive | 13.5 µM (active) and 9.69 µM (active) | 
36 | N#Cc1cc(Br)c(O)c(Br)c1 |  | inactive |  | 11.7 µM (active) | 13.7 µM (active) and 4.17 µM (active) | inactive | inactive | inactive | inactive | inactive
37 | c1ccc(-c2cccc(-c3ccccc3)c2)cc1 | inactive | inactive |  |  |  | inactive | inactive | inactive |  | inactive
38 | O=S(=O)(Oc1ccc(Cl)cc1)c1ccc(Cl)cc1 |  | inactive |  | inactive | 31 µM (active) and 12.2 µM (active) | inactive | inactive | inactive | inactive | inactive
39 | Cc1ccc(N)c(N)c1 |  | inactive | inactive | inactive |  | inactive | inactive | inactive | 68.8 µM (active) and 68.6 µM (active) | inactive
40 | C=C(C)[C@H]1Cc2c(ccc3c2O[C@@H]2COc4cc(OC)c(OC)cc4[C@@H]2C3=O)O1 |  |  | 139 nM (active) and 486 nM (active) | 11.9 µM (active) and 31 µM (active) and 12.2 µM (active) | 15 µM (active) and 31 µM (active) and 4.86 µM (active) | inactive | inactive | inactive | inactive | inactive
41 | CCCCCCCCC(=O)NCc1ccc(O)c(OC)c1 |  | inactive |  | inactive |  | inactive | inactive | inactive | inactive | inactive
42 | Nc1ccc(-c2ccc(N)c(N)c2)cc1N |  | 48.6 µM (active) | inactive | inactive | 216 nM (active) and 7.7 µM (active) | inactive | inactive | inactive | inactive | inactive
43 | C=CCc1ccc(OC)cc1 |  | inactive | inactive | inactive |  | inactive | inactive | inactive |  | 
44 | NC(=S)Nc1ccccc1 |  | inactive | inactive |  |  | inactive | inactive | inactive | inactive | inactive
45 | CC(C)=CC1C(C(=O)OCc2coc(Cc3ccccc3)c2)C1(C)C (stereo unspecified) |  | inactive |  |  | 48.6 µM (active) and 61.1 µM (active) | inactive | inactive | inactive | inactive | 
46 | N#CC(Br)Br |  | inactive | inactive | inactive | inactive | inactive | inactive | inactive | inactive | inactive
47 | Oc1cc(Cl)c(Cl)cc1Cl |  | inactive |  |  | 5.96 µM (active) [middle of 4 runs] | inactive | inactive | inactive | inactive | inactive
48 | O=C(CCl)c1ccccc1 |  | inactive |  | inactive | inactive | inactive | inactive | inactive | 68.6 µM (active) | inactive
49 | CCCCN(CC)c1c([N+](=O)[O-])cc(C(F)(F)F)cc1[N+](=O)[O-] |  | inactive | inactive | inactive | 6.86 µM (active) | inactive | inactive | inactive | inactive | 
50 | CC(C)(C)c1ccccc1O |  | inactive | inactive |  |  | inactive | inactive | inactive | inactive | 
51 | CCC(C)c1ccc(O)cc1 (stereo unspecified) |  | inactive | inactive | inactive | 27.6 µM (active) and 24.3 µM (active) | inactive | inactive | inactive | inactive | inactive
52 | Cc1cccc(N)c1N |  | inactive | inactive | inactive | 21 µM (active) and 17.2 µM (active) | inactive | inactive | inactive | inactive | inactive
53 | CCOCN(C(=O)CCl)c1c(C)cccc1CC |  | inactive | inactive | inactive |  | inactive | inactive | inactive | inactive | inactive
54 | Cc1cc(C)cc(C)c1 |  |  | inactive | inactive | inactive | inactive | inactive | inactive | inactive | 
